PubChem BioAssay (NCATS)
Several values for one entry are separate records, joined by “and”; a condition that tells them apart may be missing. Equal values may be shown once. Inconclusive results are not listed. Entries that show only a call come without a potency. Activity calls are given as the source filed them. Calls come from the whole dose curve; as a rule, active = well fitted curve in the direction sought with a large enough effect; inconclusive = small, poorly fitted or top-dose-only effect, or another doubt; inactive = no such curve, though single readings can be large; an effect the other way counts as inactive or inconclusive.

Tests used:
[1] = tested on: Zika virus NS2B-NS3 protease (linked construct); assay: Primary screen NINDS Rhodamine qHTS for Zika virus inhibitors (AID 1347160); note: nearly all actives have a fitted effect of over 55% in size; note: potency is the fitted concentration of half-maximal effect
Procedure, shortened: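 Rhodamine110-peptide cleavage (1.5 µM substrate) by 25 nM linked NS2B-NS3 enzyme at pH 8.0 (Tris, Tween 20), after 15 min RT preincubation with compounds; 15-min fluorescence change normalized to controls and Hill-fitted.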

[2] = qHTS to identify inhibitors of the type 1 interferon - major histocompatibility complex class I in skeletal muscle: primary screen against the NCATS Pharmaceutical Collection (AID 1347407);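 note: luminescence of HiBiT knocked into endogenous HLA-B as interferon-induced MHC class I level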
Procedure, shortened: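 Luminescence from HiBiT-tagged endogenous HLA-B*08:01 served as the read-out of IFN-beta-induced MHC class I in CRISPR-engineered C25cl48 myoblasts. Cells received 4 ng/ml IFN-beta plus compound (high final 46 uM, […]) for 24 h.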

[3] = qHTS for inhibitors of adenylyl cyclases using a fission yeast platform: a pilot screen against the NCATS LOPAC library (AID 1347410)
Procedure, shortened: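 Fission yeast qHTS: CHP2027 cells (AC9-GNAS-PDE4D2, fbp1-GFP), 5x10^6 cells/mL working density, EMM + His/Lys/Ura; LOPAC at up to 57 µM final; 18 h dark, 30C; GFP by laser cytometry. DPI positive control, DMSO vehicle.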

[4] = qHTS to identify inhibitors of the type 1 interferon - major histocompatibility complex class I in skeletal muscle: primary screen against the NCATS LOPAC collection (AID 1347405);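 note: human myoblasts with HiBiT tag on endogenous HLA-B stimulated by IFN-beta; lytic HiBiT luminescence reporting HLA-B protein level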
Procedure, shortened: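 IFN-beta-stimulated (4 ng/ml) HLA-B HiBiT knock-in myoblasts, compound-treated 24 hrs up to 46 uM final; signal via LgBiT complementation and furimazine luminescence.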

[5] = Confirmatory screen NINDS Rhodamine qHTS for Zika virus inhibitors (AID 1347161); conditions: purified enzyme assay, Rhodamine110 substrate fluorescence, 15 min; note: potency is the fitted concentration of half-maximal effect; nearly all actives have a fitted effect of over 60% in size
Procedure, shortened: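 In 10 mM Tris-HCl pH 8.0 containing 0.01% Tween 20, linked NS2B-NS3 protease (25 nM final) is exposed to test compounds for 15 min. Cleavage of 1.5 microM Rhodamine110 substrate is tracked by fluorescence over 15 min.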

[6] = tested on: Zika virus NS2B-NS3 protease (linked); assay: 384 well plate NINDS AMC confirmatory qHTS for Zika virus inhibitors (AID 1347163); note: nearly all actives have a fitted effect of over 50% in size; note: potency is the fitted concentration of half-maximal effect
Procedure, shortened: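 Enzyme (5, 30 or 60 nM final) first met test compounds for ~15 min. The AMC-tagged peptide Ac-VKTGKR-AMC followed at 30 microM. Fluorescence was then recorded at 25 min and scaled against no-enzyme and no-inhibitor wells.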

[7] = tested on: Zika virus NS2B-NS3 protease (linked construct); assay: 384 well plate NINDS Rhodamine confirmatory qHTS for Zika virus inhibitors (AID 1347164); conditions: rhodamine-110 peptide substrate fluorescence;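 note: fluorescence from protease cleavage of Ac-LKRR-rhodamine 110 substrate; potency is the fitted concentration of half-maximal effect; nearly all actives have a fitted effect of over 65% in size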
Procedure, shortened: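 Enzyme (final 5/30/60 nM) + cpd (DMSO), ~15 min; add Ac-LKRR-Rd 10 microM final; 25 min RT, dark; FI ex 485/em 538; normalized to no-enzyme, no-inhibitor ctrls; aprotinin intraplate ctrl.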

[8] = Vero cells viability qHTS for Zika virus inhibitors (AID 1347167); note: potency is the fitted concentration of half-maximal effect
Procedure, shortened: (§1)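 qHTS titration; 24-48 h compound exposure, 37 degrees C/5% CO2; DMEM, 4% FBS; CellTiter Glo ATP luminescence.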

[9] = HepG2 cells viability qHTS for Zika virus inhibitors (AID 1347168)
Procedure, shortened: as §1

[10] = Tertiary RLuc qRT-PCR qHTS assay for Zika virus inhibitors (AID 1347169); note: nearly all actives have a fitted effect of over 55% in size; note: potency is the fitted concentration of half-maximal effect
Excerpt: Avindra Nath, Ph.D., National Institute of Neurological Disorders and Stroke (NINDS), Bethesda, MD
Radhakrishnan Padmanabhan, Ph.D., Georgetown University (GU), Washington D.C.
Zika Virus causes congenital defects, including microcephaly and is associated with Guillain-Barre syndrome, eningoencephalitis and myelitis in infected adult. […] Using a target-based approach, we hope to establish a screening paradigm to uncover novel, cell-active NS2B-NS3 protease (Zika Virus) specific inhibitors from NCATS' collection of small molecules using qHTS.
Four assay panel was created to identify potential Zika Virus inhibitors. Namely, (1) GU unlinked NS2B-NS3 AMC tagged protease qHTS, (2) GU unlinked NS2B-NS3 Rhodamine tagged protease qHTS, (3) NINDS linked NS2B-NS3 AMC tagged protease qHTS, (4) NINDS linked NS2B-NS3 Rhodamine tagged protease qHTS. Identified inhibitors were re-acquired and tested against secondary confirmatory, orthogonal, and counterscreens to exclude nonspecific inhibition.
Early Translation Branch (ETB)
National Center for Advancing Translational Sciences (NCATS), Rockville, MD
National Institute of Health (NIH), Bethesda, Maryland
1536-well recombinant virus ZIKV-RLuc (Cambodian) Assay:
For a follow-up assay, we adapted a high throughput orthogonal assay in 1536-well plate format to use the recombinant virus ZIKV-RLuc, in Vero cells. Briefly, three microL of Vero cells derived from a green monkey cell line, were dispensed Multidrop Dispenser into a solid bottom white 1,536-well plate at a concentration of 1,000 cells per well. The plate was incubated overnight in a CO2 incubator at 37 degrees C. Compounds were delivered as a 23 nL DMSO solution by Kalypsys pintool transfer. Following compound transfer, 2 microL of ZIKV-RLuc was added at an MOI of 1-2 and incubated in a CO2 incubator for 48-72 hrs at 37 degrees C. After sufficient incubation of infected cells in test plates, live cell Renilla luciferase substrate (Promega) was added. The luminescence signal was measured after 1-1.5 hrs exposure to substrate in ViewLux reader.

Q: With `CCN(CC)CCCC(C)Nc1c2ccc(Cl)cc2nc2ccc(OC)cc12` (centres undefined) as the compound, how does the Potency [1] read?
A: inactive

Q: What about the Potency [2] of the same compound?
A: inactive

Q: And the outcome [3]?
A: inactive

Q: Which Potency [1] does the source give for `Cc1ccc2nc(N)[nH]c(=O)c2c1Sc1ccncc1` here?
A: inactive

Q: And the Potency [2]?
A: inactive

Q: Which results are given for `CCCCc1ncc(/C=C(\Cc2cccs2)C(=O)O)n1Cc1ccc(C(=O)O)cc1`?
A: Potency [1]: inactive; Potency [4]: inactive; Potency [2]: inactive; outcome [3]: inactive

Q: What does the source list for `Nc1ccc(S(=O)(=O)Nc2nccs2)cc1`?
A: Potency [1]: inactive; Potency [2]: inactive

Q: With `C[C@@H]1CN(c2c(F)c(F)c3c(=O)c(C(=O)O)cn(C4CC4)c3c2F)C[C@H](C)N1` as the compound, how does the outcome [1] read?
A: inactive [at 10.7 µM]

Q: And the Potency [2]?
A: inactive

Q: What does the source list for `Cc1cc(C(C#N)c2ccc(Cl)cc2)c(Cl)cc1NC(=O)c1cc(I)cc(I)c1O` (centres undefined)?
A: Potency [1]: 3.16 µM (active); Potency [5]: 2.78 µM (active) and 2.21 µM (active); Potency [6]: 4.47 µM (active); Potency [7]: 1.78 µM (active); Potency [8]: 13.1 µM (active); outcome [9]: inactive; Potency [10]: 6.58 µM (active) and 16.5 µM (active); Potency [2]: inactive

Q: Which results are given for `CCCCOc1cc(C(=O)OCCN(CC)CC)ccc1N`?
A: Potency [1]: inactive; Potency [2]: inactive

Q: Which results are given for `CC(C)(C(=O)O)c1ccc(C(O)CCCN2CCC(C(O)(c3ccccc3)c3ccccc3)CC2)cc1` (centres undefined)?
A: Potency [1]: inactive; Potency [4]: inactive; Potency [2]: inactive; outcome [3]: inactive

Q: Which Potency [1] does the source give for `CC(C(O)c1ccc(O)cc1)N1CCC(Cc2ccccc2)CC1` (centres undefined) here?
A: inactive

Q: What about the Potency [4] of the same compound?
A: inactive

Q: What about the Potency [2] of the same compound?
A: inactive

Q: And the outcome [3]?
A: inactive

Q: For `CC(C)(O)c1ccccc1CC[C@@H](SCC1(CC(=O)O)CC1)c1cccc(/C=C/c2ccc3ccc(Cl)cc3n2)c1`, which Potency [6] is on record?
A: inactive

Q: What about the Potency [7] of the same compound?
A: 112 µM (active)

Q: And the Potency [8]?
A: inactive

Q: What about the outcome [9] of the same compound?
A: inactive

Q: What about the Potency [10] of the same compound?
A: inactive

Q: And the Potency [2]?
A: inactive

Q: What does the source list for `CNC(=O)Oc1ccc2c(c1)[C@]1(C)CCN(C)[C@@H]1N2C`?
A: Potency [1]: inactive; Potency [4]: inactive; Potency [2]: inactive; outcome [3]: inactive

Q: Which Potency [1] does the source give for `CCOc1ccc2ccccc2c1C(=O)N[C@@H]1C(=O)N2[C@@H]1SC(C)(C)[C@@H]2C(=O)O` here?
A: inactive

Q: What about the Potency [2] of the same compound?
A: inactive

Q: With `C[C@@H]1C[C@H]2[C@@H]3C[C@H](F)C4=CC(=O)C=C[C@]4(C)[C@@]3(F)[C@@H](O)C[C@]2(C)[C@@]1(O)C(=O)CO` as the compound, how does the Potency [1] read?
A: inactive

Q: What about the Potency [2] of the same compound?
A: inactive

Q: For `COc1ccc(Cl)cc1C(=O)NCCc1ccc(S(=O)(=O)NC(=O)NC2CCCCC2)cc1`, which Potency [1] is on record?
A: inactive

Q: What about the Potency [4] of the same compound?
A: inactive

Q: What about the Potency [2] of the same compound?
A: inactive

Q: And the outcome [3]?
A: inactive

Q: Which Potency [1] does the source give for `CCN(CC)C(=O)Nc1ccc(OCC(O)CNC(C)(C)C)c(C(C)=O)c1` (centres undefined) here?
A: inactive

Q: And the Potency [2]?
A: inactive

Q: What does the source list for `Nc1nc2c(ncn2CCC(CO)CO)c(=O)[nH]1`?
A: Potency [1]: inactive; Potency [2]: inactive

Q: With `CC/C=C(\C(=O)N[C@@H]1C(=O)N2C(C(=O)OCOC(=O)C(C)(C)C)=C(COC(N)=O)CS[C@H]12)c1csc(N)n1` as the compound, how does the Potency [1] read?
A: inactive

Q: What about the Potency [2] of the same compound?
A: inactive

Q: For `NC1[C@H]2CN(c3nc4c(cc3F)c(=O)c(C(=O)O)cn4-c3ccc(F)cc3F)C[C@@H]12` (some centres undefined), which Potency [8] is on record?
A: inactive

Q: What about the outcome [9] of the same compound?
A: inactive

Q: And the Potency [10]?
A: inactive

Q: And the outcome [3]?
A: inactive

Q: Which results are given for `Cn1c(=O)c2c(ncn2CC2OCCO2)n(C)c1=O`?
A: Potency [1]: inactive; Potency [2]: inactive

Q: For `c1ccc(CN(CC2=NCCN2)c2ccccc2)cc1`, which Potency [1] is on record?
A: inactive

Q: What about the Potency [2] of the same compound?
A: inactive

Q: Which results are given for `CS(=O)(=O)c1ccc([C@@H](O)[C@@H](CF)NC(=O)C(Cl)Cl)cc1`?
A: Potency [1]: inactive; Potency [2]: inactive

Q: Which results are given for `OCC(O)CN1CCN(c2ccccc2)CC1` (centres undefined)?
A: Potency [1]: inactive; Potency [2]: inactive

Q: What does the source list for `CN1CCOC(c2ccccc2)c2ccccc2C1` (centres undefined)?
A: Potency [1]: inactive; Potency [2]: inactive

Q: With `O=C(CCCN1CCN(c2ccccn2)CC1)c1ccc(F)cc1` as the compound, how does the Potency [1] read?
A: inactive

Q: What about the Potency [2] of the same compound?
A: inactive

Q: For `COc1ccc2cc1Oc1ccc(cc1)C[C@H]1c3c(cc4c(c3Oc3cc5c(cc3OC)CCN(C)[C@@H]5C2)OCO4)CCN1C`, which Potency [1] is on record?
A: inactive

Q: Which Potency [1] does the source give for `COc1ccc2[nH]c(S(=O)Cc3ncc(C)c(OC)c3C)nc2n1` (centres undefined) here?
A: inactive

Q: What about the Potency [2] of the same compound?
A: inactive

Q: With `O=c1[nH]cnc2c1ncn2[C@@H]1O[C@H](CO)[C@@H](O)[C@H]1O` as the compound, how does the Potency [1] read?
A: inactive

Q: And the Potency [2]?
A: inactive

Q: For `Cc1cc(N)c2ccccc2[n+]1CCCCCCCCCC[n+]1c(C)cc(N)c2ccccc21`, which Potency [1] is on record?
A: inactive

Q: What about the Potency [4] of the same compound?
A: inactive

Q: What about the outcome [3] of the same compound?
A: inactive

Q: Which results are given for `CC(C)(C)C(=O)C(Oc1ccc(Cl)cc1)n1ccnc1` (centres undefined)?
A: Potency [1]: inactive; Potency [2]: inactive

Q: Which Potency [5] does the source give for `COc1ccc2c(c1)C(=O)N(CCc1ccc(S(=O)(=O)NC(=O)NC3CCCCC3)cc1)C(=O)C2(C)C` here?
A: 31.2 µM (active)

Q: With `CCCCN1CCCC[C@H]1C(=O)Nc1c(C)cccc1C` as the compound, how does the Potency [1] read?
A: inactive

Q: And the Potency [2]?
A: inactive

Q: What does the source list for `CCOc1nc2cccc(C(=O)O)c2n1Cc1ccc(-c2ccccc2-c2nn[nH]n2)cc1`?
A: Potency [1]: inactive; Potency [2]: inactive

Q: Which Potency [1] does the source give for `CCN(CC)CCNC(=O)c1cc(Cl)c(N)cc1OC` here?
A: inactive

Q: What about the Potency [4] of the same compound?
A: inactive

Q: And the Potency [2]?
A: inactive

Q: And the outcome [3]?
A: inactive

Q: With `CN1CCC[C@@H]1Cc1c[nH]c2ccc(CCS(=O)(=O)c3ccccc3)cc12` as the compound, how does the Potency [1] read?
A: inactive

Q: And the Potency [4]?
A: inactive

Q: And the Potency [2]?
A: inactive

Q: What about the outcome [3] of the same compound?
A: inactive
